Measured values: PubChem BioAssay (NCI)
Compounds without any hit were thinned out: in the full panel of roughly 83,000, 20% have a hit.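 Compound tested at a single concentration for 48 hours in 96-well plates; a percent growth value below 10 was scored as active.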 A number with no mark means an inactive call. Active and inactive are the calls of the source.

Legend:
Test in all cases: NCI-60 one-dose screen, 48 h (100 = growth as untreated, 0 = no growth, -100 = all killed)
Details in all cases: 10 µM unless noted
[1] = test system: DU-145 prostate
[2] = test system: K-562 leukemia
[3] = test system: MALME-3M melanoma
[4] = test system: MDA-MB-231 breast
[5] = test system: RXF 393 renal
[6] = test system: SF-268 CNS
[7] = test system: SF-295 CNS
[8] = test system: SF-539 CNS
[9] = test system: UACC-257 melanoma
[10] = test system: M14 melanoma

| Structure (SMILES) | growth [1] | growth [2] | growth [3] | growth [4] | growth [5] | growth [6] | growth [7] | growth [8] | growth [9] | growth [10] |
| --- | --- | --- | --- | --- | --- | --- | --- | --- | --- | --- |
| Cc1nc2sc(C(=O)Nc3cccc(Cl)c3C)c(N)c2cc1C(=O)c1ccccc1 | 11% | 13.5% | 25% | 39% | 3.56% (active) | 29.2% | 1.83% (active) | -7.44% (active) | 63.3% | 6.11% (active) |
| COc1ccc2[nH]cc(C(c3cc(F)cc(F)c3)c3c[nH]c4ccc(OC)cc34)c2c1 | 95.9% | 59% | 206% | 78.8% | 80.5% | 80% | 79.1% | 93.4% | 84.3% | 86.6% |
| S=C(Nc1ccc(-c2nc(N3CCOCC3)c3cccn3n2)cc1)Nc1cccnc1 | 18.6% | 26.2% | 24.7% | 41.3% | 17.9% | 53.1% | 25.6% | 10% | 50.9% | 32.1% |
| COc1ccc(-c2cc(-c3ccc(Cl)cc3)c(C#N)c(=O)n2CCCCC(=O)Nc2ccccc2N)cc1 | 59.9% | 24.8% | 59.3% | 39.3% | 14.2% | 65.5% | -14.5% (active) | 73.9% | 44.7% | -7.3% (active) |
| Cc1ccc(Sc2nnc(/N=C3\C(=O)Nc4ccccc43)s2)cc1 | 114% | 95.5% | 102% | 104% | 120% | 98.9% | 105% | 101% | 94.2% | 101% |
| Fc1ccc(Nc2nc3nonc3nc2Nc2ccc(I)cc2)cc1 | 23% | 6.8% (active) | -25.6% (active) | -23.5% (active) | -10.2% (active) | 22% | -43.6% (active) | 7.05% (active) | -24.5% (active) | -3.95% (active) |
| Cc1ccc(Cc2cnc(NC(=O)c3cc(Br)cs3)s2)cc1 | 84.9% | 15% | 56.5% | 70.9% | 71.4% | 71.7% | 43.8% | 66.4% | 79.5% | 30.4% |
| N#Cc1c(-c2ccc(Cl)cc2)nc(NN=Cc2cccc(O)c2)nc1N1CCOCC1 | 63.4% | 45.1% | 104% | 95.9% | 24.1% | 81.9% | 97.1% | 67.8% | 86.5% | 66.6% |
| Cc1cccc2c1NC(=O)C2(c1ccc(O)cc1)c1ccc(O)cc1 | 84.6% | 99.9% | 93.1% | 86.3% | -11.2% (active) | 96.7% | 73.1% | 95.2% | 79.4% | 94.4% |
| C=CCn1cc(-c2nc3ccccc3s2)c2cc(-c3ccc4c5c(cccc35)C(=O)N(N)C4=O)ccc21 | 110% | 107% | 101% | 83.1% | 106% | 89.5% | 99.1% | 101% | 104% | 94.5% |
| CCn1c(=S)[nH]c2c(=O)n(C)c(=O)n(C)c21 | 111% | 105% | 99.6% | 115% | 106% | 114% | 104% | 95.3% | 92% | 95.5% |
| Clc1ccc(Nc2nnc(COc3ccccc3)c3ccccc23)cc1 | 10.4% | 2.77% (active) | -13.5% (active) | 11.4% | -5.93% (active) | 13.2% | -1.11% (active) | 8.42% (active) | -24.9% (active) | -9.99% (active) |
| CC1=C(C(=O)OC(C)C)C(c2ccc3c(c2)OCO3)NC(=S)N1 (stereo not given) | 109% | 107% | 95.9% | 101% | 106% | 103% | 95.8% | 98.9% | 100% | 99% |
| Cn1cccc1C(=O)C1C(c2cccc([N+](=O)[O-])c2)C2C3CCCCC3CN2C12C(=O)Nc1ccc(Cl)cc12 (stereo not given) | 38.7% | 33.4% | 68.1% | 55.6% | -16.8% (active) | 52.3% | 82.3% | 77.2% | 70.7% | 52.4% |
| COC(=O)[C@]1(C)CCC[C@]2(C)[C@H]3C[C@H]4C(C(C)C)=C[C@]3(CC[C@H]21)[C@H]1[C@@H]4[C@@H](OCCC#N)CC[C@@H]1OCCC#N | 57% | 26.8% | 61.9% | 47.3% | -10.5% (active) | 47.9% | 30% | 59.7% | 37.8% | 40.7% |
